From the supplement of paper PMC11732987, “Enantioselective OTUD7B fragment discovery through chemoproteomics screening and high-throughput optimisation” (Communications Chemistry, 2025) come the findings set out here.

Chain of UniProt Q8NB14 (Q8NB14 whole entry): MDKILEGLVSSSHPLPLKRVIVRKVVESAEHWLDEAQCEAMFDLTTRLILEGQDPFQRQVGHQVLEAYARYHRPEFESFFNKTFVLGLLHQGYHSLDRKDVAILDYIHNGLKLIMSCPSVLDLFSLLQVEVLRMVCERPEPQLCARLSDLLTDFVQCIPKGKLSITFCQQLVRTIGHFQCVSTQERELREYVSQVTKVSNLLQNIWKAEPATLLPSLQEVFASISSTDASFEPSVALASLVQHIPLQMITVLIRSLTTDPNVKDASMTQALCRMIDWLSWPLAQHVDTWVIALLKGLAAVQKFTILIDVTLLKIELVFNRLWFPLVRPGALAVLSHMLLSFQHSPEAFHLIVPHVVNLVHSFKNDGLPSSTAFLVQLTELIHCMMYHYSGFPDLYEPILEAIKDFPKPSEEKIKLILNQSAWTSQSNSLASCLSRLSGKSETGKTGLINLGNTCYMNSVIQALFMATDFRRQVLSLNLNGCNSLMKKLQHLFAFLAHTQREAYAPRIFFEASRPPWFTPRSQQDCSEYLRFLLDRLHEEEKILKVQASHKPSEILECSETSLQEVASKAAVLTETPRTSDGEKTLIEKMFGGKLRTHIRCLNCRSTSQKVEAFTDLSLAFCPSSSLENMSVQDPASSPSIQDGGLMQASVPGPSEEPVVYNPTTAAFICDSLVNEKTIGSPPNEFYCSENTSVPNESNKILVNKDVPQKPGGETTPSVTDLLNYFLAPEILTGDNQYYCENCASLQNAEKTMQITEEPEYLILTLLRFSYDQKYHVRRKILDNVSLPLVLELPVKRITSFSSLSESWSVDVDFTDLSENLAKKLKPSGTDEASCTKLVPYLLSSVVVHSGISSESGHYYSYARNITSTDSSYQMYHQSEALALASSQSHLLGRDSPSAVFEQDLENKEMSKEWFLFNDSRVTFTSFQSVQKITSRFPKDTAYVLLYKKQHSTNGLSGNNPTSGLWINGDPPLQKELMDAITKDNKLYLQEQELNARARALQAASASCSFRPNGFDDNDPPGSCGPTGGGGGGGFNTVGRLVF
Chain of UniProt Q70CQ2 (Q70CQ2 whole entry): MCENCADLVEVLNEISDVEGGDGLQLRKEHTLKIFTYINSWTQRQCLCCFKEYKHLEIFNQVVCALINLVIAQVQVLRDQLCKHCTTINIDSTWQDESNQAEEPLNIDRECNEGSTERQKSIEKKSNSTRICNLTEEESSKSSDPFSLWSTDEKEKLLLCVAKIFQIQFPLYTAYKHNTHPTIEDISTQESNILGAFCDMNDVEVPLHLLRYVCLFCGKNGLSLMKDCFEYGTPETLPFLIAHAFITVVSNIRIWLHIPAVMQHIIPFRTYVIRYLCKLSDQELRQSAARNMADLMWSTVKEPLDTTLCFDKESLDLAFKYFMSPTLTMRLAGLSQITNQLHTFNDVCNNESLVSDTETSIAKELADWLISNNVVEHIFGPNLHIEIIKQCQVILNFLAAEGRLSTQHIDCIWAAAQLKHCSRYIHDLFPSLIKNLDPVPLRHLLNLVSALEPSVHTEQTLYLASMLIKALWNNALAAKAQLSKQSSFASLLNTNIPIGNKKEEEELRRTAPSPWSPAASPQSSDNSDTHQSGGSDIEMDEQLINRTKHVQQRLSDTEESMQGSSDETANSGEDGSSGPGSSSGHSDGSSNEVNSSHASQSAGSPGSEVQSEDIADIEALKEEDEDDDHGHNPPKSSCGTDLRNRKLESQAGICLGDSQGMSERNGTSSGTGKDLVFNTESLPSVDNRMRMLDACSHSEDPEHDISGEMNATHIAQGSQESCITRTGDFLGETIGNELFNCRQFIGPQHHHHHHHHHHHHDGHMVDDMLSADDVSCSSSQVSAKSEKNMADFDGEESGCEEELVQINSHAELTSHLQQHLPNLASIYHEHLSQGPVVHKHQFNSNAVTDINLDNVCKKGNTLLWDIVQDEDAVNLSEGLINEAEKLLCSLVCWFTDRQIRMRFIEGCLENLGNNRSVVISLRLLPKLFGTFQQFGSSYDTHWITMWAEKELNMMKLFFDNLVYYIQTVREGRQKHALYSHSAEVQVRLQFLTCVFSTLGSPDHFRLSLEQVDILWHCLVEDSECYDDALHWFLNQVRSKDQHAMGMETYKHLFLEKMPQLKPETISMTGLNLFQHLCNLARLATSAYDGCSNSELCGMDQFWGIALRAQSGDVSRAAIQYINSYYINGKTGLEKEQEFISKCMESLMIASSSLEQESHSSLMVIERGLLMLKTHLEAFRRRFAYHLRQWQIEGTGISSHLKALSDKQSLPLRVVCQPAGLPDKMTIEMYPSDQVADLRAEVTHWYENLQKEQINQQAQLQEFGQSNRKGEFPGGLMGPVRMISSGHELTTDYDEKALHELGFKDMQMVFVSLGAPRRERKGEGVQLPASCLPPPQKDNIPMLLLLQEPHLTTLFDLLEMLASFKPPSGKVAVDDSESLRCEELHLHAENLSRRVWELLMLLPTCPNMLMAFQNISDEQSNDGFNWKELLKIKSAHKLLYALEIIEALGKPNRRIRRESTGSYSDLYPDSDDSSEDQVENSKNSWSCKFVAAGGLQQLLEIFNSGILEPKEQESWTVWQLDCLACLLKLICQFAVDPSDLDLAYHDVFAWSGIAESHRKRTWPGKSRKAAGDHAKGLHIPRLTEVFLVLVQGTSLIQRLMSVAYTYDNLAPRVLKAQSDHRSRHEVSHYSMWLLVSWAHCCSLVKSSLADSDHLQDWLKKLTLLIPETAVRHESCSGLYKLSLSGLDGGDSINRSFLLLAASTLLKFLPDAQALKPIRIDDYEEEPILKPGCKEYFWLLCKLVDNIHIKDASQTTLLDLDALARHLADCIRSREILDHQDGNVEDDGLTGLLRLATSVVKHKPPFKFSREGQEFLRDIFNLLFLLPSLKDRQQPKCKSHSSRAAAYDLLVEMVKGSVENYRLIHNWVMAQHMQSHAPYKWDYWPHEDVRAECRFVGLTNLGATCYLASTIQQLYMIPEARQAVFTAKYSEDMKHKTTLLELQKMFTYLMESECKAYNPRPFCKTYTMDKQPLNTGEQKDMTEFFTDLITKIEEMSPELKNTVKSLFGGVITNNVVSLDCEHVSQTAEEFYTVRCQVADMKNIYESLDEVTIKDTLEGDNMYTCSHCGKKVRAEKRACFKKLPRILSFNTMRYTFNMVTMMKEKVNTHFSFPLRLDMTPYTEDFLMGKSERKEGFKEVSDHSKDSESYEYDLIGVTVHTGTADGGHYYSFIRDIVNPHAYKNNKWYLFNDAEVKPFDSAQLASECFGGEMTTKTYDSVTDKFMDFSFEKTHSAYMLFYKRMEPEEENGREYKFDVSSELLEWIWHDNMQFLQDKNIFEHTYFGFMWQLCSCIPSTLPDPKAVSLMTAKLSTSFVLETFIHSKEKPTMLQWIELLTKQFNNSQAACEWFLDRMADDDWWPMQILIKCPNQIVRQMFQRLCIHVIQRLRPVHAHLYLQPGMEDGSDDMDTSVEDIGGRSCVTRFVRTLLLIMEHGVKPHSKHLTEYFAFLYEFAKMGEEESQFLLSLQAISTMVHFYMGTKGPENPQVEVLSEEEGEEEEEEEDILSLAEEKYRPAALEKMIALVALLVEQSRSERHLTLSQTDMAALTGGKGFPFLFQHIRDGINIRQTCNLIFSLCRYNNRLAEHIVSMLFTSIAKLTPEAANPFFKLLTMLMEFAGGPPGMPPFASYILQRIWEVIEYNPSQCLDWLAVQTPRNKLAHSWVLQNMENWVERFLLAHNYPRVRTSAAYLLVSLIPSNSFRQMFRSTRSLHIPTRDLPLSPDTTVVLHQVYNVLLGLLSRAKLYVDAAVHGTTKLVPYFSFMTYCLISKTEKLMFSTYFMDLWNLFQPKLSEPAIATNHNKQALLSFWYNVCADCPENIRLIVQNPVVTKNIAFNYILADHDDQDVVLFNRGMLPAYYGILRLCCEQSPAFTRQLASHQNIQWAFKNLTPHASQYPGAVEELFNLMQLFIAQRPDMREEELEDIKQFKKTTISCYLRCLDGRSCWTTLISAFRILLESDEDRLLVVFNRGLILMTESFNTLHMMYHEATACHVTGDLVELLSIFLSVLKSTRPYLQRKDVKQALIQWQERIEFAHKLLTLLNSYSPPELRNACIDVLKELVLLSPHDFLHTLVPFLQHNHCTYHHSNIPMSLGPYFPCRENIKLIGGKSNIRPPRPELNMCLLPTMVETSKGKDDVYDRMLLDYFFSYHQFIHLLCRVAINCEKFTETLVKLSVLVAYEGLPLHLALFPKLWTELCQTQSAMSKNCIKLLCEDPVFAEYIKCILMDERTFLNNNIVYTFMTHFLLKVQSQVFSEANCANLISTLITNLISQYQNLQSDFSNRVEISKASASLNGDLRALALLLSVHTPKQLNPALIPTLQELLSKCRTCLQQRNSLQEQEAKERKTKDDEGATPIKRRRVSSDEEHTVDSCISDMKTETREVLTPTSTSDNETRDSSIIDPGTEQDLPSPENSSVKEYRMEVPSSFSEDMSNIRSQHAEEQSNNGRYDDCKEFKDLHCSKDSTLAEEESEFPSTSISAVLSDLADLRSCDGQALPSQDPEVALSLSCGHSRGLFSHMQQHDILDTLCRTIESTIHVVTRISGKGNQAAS
Chain of UniProt Q53GS9 (Q53GS9 whole entry): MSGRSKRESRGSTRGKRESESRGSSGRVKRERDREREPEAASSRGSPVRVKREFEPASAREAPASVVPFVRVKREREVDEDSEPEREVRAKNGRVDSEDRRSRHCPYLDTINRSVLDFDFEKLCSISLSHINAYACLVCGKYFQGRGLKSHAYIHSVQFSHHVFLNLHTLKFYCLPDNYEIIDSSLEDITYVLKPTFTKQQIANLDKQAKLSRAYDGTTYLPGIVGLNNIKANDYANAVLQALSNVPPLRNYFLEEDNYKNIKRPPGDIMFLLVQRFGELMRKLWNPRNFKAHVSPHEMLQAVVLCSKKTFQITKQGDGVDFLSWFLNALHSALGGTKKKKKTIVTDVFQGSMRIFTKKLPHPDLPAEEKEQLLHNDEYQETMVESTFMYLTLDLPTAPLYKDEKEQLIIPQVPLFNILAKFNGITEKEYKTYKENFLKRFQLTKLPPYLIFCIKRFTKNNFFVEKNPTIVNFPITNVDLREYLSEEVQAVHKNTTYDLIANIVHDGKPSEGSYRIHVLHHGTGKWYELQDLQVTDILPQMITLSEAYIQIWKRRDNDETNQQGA

Compound in the first experiment: ClCC(=O)NC1(CCCC1)C#N
As to the kind of experiment: log2 ratio of Biotin-Ahx-Ub-VS probe labelling (compound/DMSO); higher = less target engagement, active = hit call of the paper (q ≤ 0.05, log2 ratio ≤ -1). The following applies: compound concentration: 50uM; treatment time: 3 h. The procedure: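 Round 2 competitive ABPP in HEK293T lysate. Compounds were tested at 50 and 200 µM for 3 h, followed by Biotin-Ahx-Ub-VS enrichment and diaPASEF LC-MS/MS. Values are the average log2 ratio (compound/DMSO) from an unpaired t-test (n=3 treated, n=26 DMSO).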
As to USP38 (UniProt Q8NB14), the “log2 ratio of Biotin-Ahx-Ub-VS probe labelling” value (from here on “log2 ratio”) was -0.219 (inactive).

On to USP34 (UniProt Q70CQ2), for which the “log2 ratio” value is -0.504 (inactive).

On to OTUD6B (UniProt Q8N6M0), for which the “log2 ratio” value is -0.241 (inactive).

For USP14 (UniProt P54578), the “log2 ratio” value is 0.0754 (inactive).

For the target OTUB1 (UniProt Q96FW1), the “log2 ratio” value was -0.00568 (inactive).

Consider USP16 (UniProt Q9Y5T5), for which the “log2 ratio” value is -0.176 (inactive).

Take UniProt P51784: the “log2 ratio” value is 0.0618 (inactive).

For USP5 (UniProt P45974), the “log2 ratio” value was -0.165 (inactive).

On to EIF3H (UniProt O15372), for which the “log2 ratio” value is -0.0689 (inactive).

Regarding USP7 (UniProt Q93009), the “log2 ratio” value was -0.163 (inactive).

In the case of USP19 (UniProt O94966), the “log2 ratio” value is -0.227 (inactive).

For PRPF8 (UniProt Q6P2Q9), the “log2 ratio” value was -0.0469 (inactive).

OTUD4 (UniProt Q01804): the “log2 ratio” value is -1.46 (active).

Regarding USP12 (UniProt O75317), the “log2 ratio” value was -0.429 (inactive).

Regarding USP15 (UniProt Q9Y4E8), the “log2 ratio” value is -0.194 (inactive).

Consider YOD1 (UniProt Q5VVQ6), for which the “log2 ratio” value was -0.0389 (inactive).

As to USP4 (UniProt Q13107), the “log2 ratio” value is -0.0435 (inactive).

UCHL1 (UniProt P09936): the “log2 ratio” value is -0.205 (inactive).

Take USP39 (UniProt Q53GS9): the “log2 ratio” value is 0.213 (inactive).

On to BAP1 (UniProt Q92560), for which the “log2 ratio” value was -1.04 (active).

The experiment is the same for the next values; noted with them: compound concentration: 200uM; treatment time: 3 h.
In the case of USP38 (UniProt Q8NB14), the “log2 ratio” value is -0.177 (inactive).

Consider USP34 (UniProt Q70CQ2), for which the “log2 ratio” value was -0.364 (inactive).

For the target OTUD6B (UniProt Q8N6M0), the “log2 ratio” value was -0.219 (inactive).

For USP14 (UniProt P54578), the “log2 ratio” value is 0.244 (inactive).

As for OTUB1 (UniProt Q96FW1), the “log2 ratio” value is 0.00171 (inactive).

Take USP16 (UniProt Q9Y5T5): the “log2 ratio” value is -0.253 (inactive).

As to UniProt P51784, the “log2 ratio” value was 0.0228 (inactive).

As for USP5 (UniProt P45974), the “log2 ratio” value is -0.145 (inactive).

As to EIF3H (UniProt O15372), the “log2 ratio” value is 0.0852 (inactive).

With USP7 (UniProt Q93009), the “log2 ratio” value was -0.0621 (inactive).

Consider USP19 (UniProt O94966), for which the “log2 ratio” value was -0.0992 (inactive).

With PRPF8 (UniProt Q6P2Q9), the “log2 ratio” value is -0.0301 (inactive).

On to OTUD4 (UniProt Q01804), for which the “log2 ratio” value was -1.76 (active).

USP12 (UniProt O75317): the “log2 ratio” value is 0.0646 (inactive).

As for USP15 (UniProt Q9Y4E8), the “log2 ratio” value is -0.0271 (inactive).

As for YOD1 (UniProt Q5VVQ6), the “log2 ratio” value was 0.0083 (inactive).

With USP4 (UniProt Q13107), the “log2 ratio” value is -0.588 (inactive).

Regarding UCHL1 (UniProt P09936), the “log2 ratio” value was -0.155 (inactive).

In the case of USP39 (UniProt Q53GS9), the “log2 ratio” value is -0.0479 (inactive).

With BAP1 (UniProt Q92560), the “log2 ratio” value is -2.81 (active).
